From PubChem BioAssay
Active and inactive are the calls of the source.

assay: basal HepG2 mitochondrial membrane potential changes, profiling panel, cell-based, JC-1 fluorescence, 24 h, 100 nL compound (AID 1167); details: higher = more signal
Also: test concentration not given here.

SMILES | z-score
CCCCC(O)C1C=CC2C(=O)N(c3ccccc3)C(=O)C2N1Nc1ccc([N+](=O)[O-])cc1 (centres undefined) | -0.573
C=CCNC(=O)[C@@H]1[C@H]2C(=O)O[C@H](c3ccccc3)[C@H](c3ccccc3)N2[C@H](c2ccc(OCCO)cc2)[C@@]12C(=O)Nc1ccc(C#CC3(O)CCCCCC3)cc12 | -1.16
CN1C(=O)C2C(C1=O)C1C=C(c3ccc(CO)cc3)C2C(C2CC2)N1C (centres undefined) | 0.399
COC(=O)[C@@]1(Cc2ccc(F)cc2)[C@H]2c3cc(C(=O)N4CCCC4)n(Cc4ccccn4)c3C[C@H]2CN1C(=O)c1ccccc1 | 1.51
NC(=O)N1C(=O)C2C(C1=O)C1C=C(CCCO)C2C(c2ccc(CN3CCCC3)cc2)N1Cc1cc2c(cc1Br)OCO2 (centres undefined) | -0.595
CCCCN1CC=CC23O[C@@H]4/C=C\CCCOC(=O)C4[C@H]2C(=O)N(C(CO)C(C)C)[C@@H]3C1=O (some centres undefined) | -0.945
O=C1O[C@H](c2ccccc2)[C@H](c2ccccc2)N2[C@H]1[C@@H](C(=O)N1CCN(c3ncccn3)CC1)[C@]1(C(=O)Nc3ccc(C#CCCO)cc31)[C@H]2c1ccc(O)cc1 | -0.19
O=C1NC(=O)C2C1C=CC(C(O)c1ccc([N+](=O)[O-])cc1)N2Nc1ccccn1 (centres undefined) | -0.969
O=C1C2C=CC(C(O)c3ccc([N+](=O)[O-])cc3)N(Nc3ccccc3F)C2C(=O)N1c1ccccc1 (centres undefined) | -1.5
COc1ccc([Si](C)(C)[C@@H]2[C@@H](CC(=O)N(CCO)Cc3ccccc3)O[C@]3(C(=O)N(Cc4ccc(I)cc4)c4ccccc43)[C@H]2C)cc1 | 1.17
CN1C(=O)C2C(C1=O)C1C=C(CCCO)C2C(C2CC2)N1Cc1cccc(OC(F)(F)F)c1 (centres undefined) | 0.217
CCOC(=O)C[C@H]1[C@H](OC(=O)c2cc3ccccc3oc2=O)[C@@H](NC(=O)CC(C)C)c2cc(OCCCO)ccc2N1C(=O)Cc1ccc(OC)cc1 | 0.433
NC(=O)N1C(=O)C2C(C1=O)C1C=C(CCCO)C2C(C2CC2)N1Cc1sc2ccccc2c1Cl (centres undefined) | 0.709
COCCn1c(C(=O)N(C)C)cc2c1C[C@H]1CN(C(=O)c3ccccc3)[C@@](Cc3ccc(OC)cc3)(C(=O)OC)[C@@H]21 | 0.564

assay: basal 3T3-L1 adipocyte mitochondrial potential changes, profiling panel, cell-based, JC-1 fluorescence, 3T3-L1 adipocytes, 24 h, 100 nL compound (AID 1168); details: JC-1 mitochondrial fluorescence, higher = more signal, called active from +8 up or from −8 down

SMILES | z-score
CCCNC(=O)[C@@]1(Sc2ccc(C)cc2)CC(=O)N(Cc2ccccc2Cl)[C@@H]1c1ccc(CO)cc1I | 0.667 (inactive)
C=CCN1Cc2ccccc2[C@H]2OC(c3ccc(OCCCO)cc3)=N[C@@]2(CCS(=O)(=O)c2ccccc2)C1=O | -0.509 (inactive)
[N-]=[N+]=Nc1ccccc1C[C@]1(C(=O)N2CCOCC2)N=C(c2ccc(OCCCO)cc2)O[C@H]1c1ccccc1N=[N+]=[N-] | -0.0199 (inactive)
C[C@]1(C(=O)O)c2ccccc2C(=O)N(Cc2cc(F)cc(C(F)(F)F)c2)[C@H]1c1ccc(CO)cc1 | 0.235 (inactive)
CC(C)c1nc2cc(Br)ccc2c(=O)o1 | 0.316 (inactive)
CN(C)CCCC[C@@H]1NC(=O)[C@H]2C[C@@H](C(=O)O)[C@@H](c3ccc(O)cc3)N2C1=O | 0.419 (inactive)
CN1C(=O)C2C(C3CC3)C=C3CN(Cc4cccc(Cl)c4)[C@@H]([C@@H](O)Cc4ccccc4)C3C2C1=O (some centres undefined) | -0.424 (inactive)
C=CCC(OC(C)=O)[C@@H]1[C@@H](N(Cc2ccc(-c3cccc(C(F)(F)F)c3)o2)C(=O)c2ccc(-c3ccccc3)cc2)c2cc(OCCCO)ccc2N1C(=O)c1ccc2ccccc2c1 (some centres undefined) | -0.081 (inactive)
CCCCC(O)C1C=CC2C(=O)N(c3ccccc3)C(=O)C2N1Nc1ccc(C#N)cc1 (centres undefined) | -1.19 (inactive)
NC(=O)N1C(=O)C2C(C1=O)C1C=C(CCCO)C2C(c2ccc(CN3CCCC3)cc2)N1Cc1sc2ccccc2c1Cl (centres undefined) | -0.753 (inactive)
CC(C)=CCCC(C)=CC(O)C1C=CC2C(=O)NC(=O)C2N1Nc1ccccn1 (centres undefined) | -0.503 (inactive)
Cc1ccc(S[C@]2(C(=O)NCCCN(C)C)CC(=O)N(C3Cc4ccccc4C3)[C@@H]2c2ccc(CO)cc2I)cc1 | -1.28 (inactive)
COc1ccc(C#Cc2ccc3c(c2)[C@]2(C(=O)N3)[C@H](C(=O)O)[C@H]3C(=O)O[C@H](c4ccccc4)[C@H](c4ccccc4)N3[C@@H]2c2ccccc2OCCO)cc1 | 2.1 (inactive)
COc1ccc(CCNC(=O)[C@@H]2c3ccccc3C(=O)N(Cc3ccccc3OC)[C@H]2c2ccc(CO)cc2)cc1 | -0.822 (inactive)
C=CCC(OC(C)=O)[C@@H]1[C@@H](N(Cc2cccc3ccccc23)C(=O)Cc2ccc(OC)cc2)c2cc(OCCCO)ccc2N1C(=O)Cc1ccc2ccccc2c1 (some centres undefined) | -0.199 (inactive)
